Of roughly 7,900 targets only a part is listed; those with a hit were picked by preference. About 0.6% of all pairs of compound and target were hits.
Key:
Test in all cases: log2 fold change, soluble protein after heating vs DMSO (PISA); higher = thermal stabilisation; K562 cells, 10 uM, 30 min; active = over 0.2 and 3.5 SD of the protein, either way, in both replicates (recomputed)
erlotinib = compound: C#Cc1cccc(Nc2ncnc3cc(OCCOC)c(OCCOC)cc23)c1 [erlotinib]
Summary of the method: (§1)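 K562 cells at 2×10^6 cells/mL were treated with 10 μM compound for 30 min. Aliquots were heated for 3 min across 48°C-58°C, pooled, and extracted in PBS with 0.5% NP-40 at 4°C; soluble protein was the supernatant after 21,000xg for 90 min. Soluble protein was quantified by TMTpro 16plex LC-MS/MS with channel sums equalised, and reported as log2 fold change in thermal stability against DMSO controls, with values from duplicates.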

[1] = compound: C/C(=N\NC(=O)C1=CC(=CC=C1)S(=O)(=O)N2CCOCC2)/C3=C(C=CC(=C3)Cl)O
Summary of the method: as §1

[2] = compound: C1=CC(=C(C=C1Cl)C2=NC3=NC=CN=C3C(=N2)NC4=CC=NC=C4)F
Summary of the method: as §1

[3] = compound: C1=CC(=CC=C1C2=NC3=C(N2)C=C(C=C3)C(=O)N)OC4=CC=C(C=C4)Cl
Summary of the method: as §1

[4] = compound: C1=CC2=C(C=CC(=C2)/C=C\3/C(=O)NC(=NCC4=CC=CS4)S3)N=C1
Summary of the method: as §1

[5] = compound: C1=CC2=NC=CN=C2C=C1/C=C/3\C(=O)NC(=O)S3
Summary of the method: as §1

[6] = compound: C1=CC=C(C=C1)C2=NC(=C(N2)C3=CC=NC=C3)C4=CC(=C(C=C4)Cl)O
Summary of the method: as §1

[7] = compound: C1=CC=C2C(=C1)C3=NNC4=CC=CC(=C43)C2=O
Summary of the method: as §1

[8] = compound: C1CCN(C1)C(=O)NC2=CC=CC(=C2)NC3=NC=C(C(=N3)NCCC4=CN=CN4)Br
Summary of the method: as §1

[9] = compound: C1CN(CCC1(CC2=CC=C(C=C2)Cl)N)C3=NC=NC4=C3C=CN4
Summary of the method: as §1

IRAK-1-4 Inhibitor I = compound: C1COCCN1CCN2C3=CC=CC=C3N=C2NC(=O)C4=CC(=CC=C4)[N+](=O)[O-] [IRAK-1-4 Inhibitor I]
Summary of the method: as §1

ibrutinib = compound: C=CC(=O)N1CCC[C@@H](n2nc(-c3ccc(Oc4ccccc4)cc3)c3c(N)ncnc32)C1 [ibrutinib]
Summary of the method: as §1

[10] = compound: CC(=O)c1cnc2ccc(-c3cc(Cl)c(O)c(Cl)c3)nc2c1N[C@H]1CC[C@H](CN(C)C)CC1
Summary of the method: as §1

ralimetinib = compound: CC(C)(C)Cn1c(N)nc2ccc(-c3[nH]c(C(C)(C)C)nc3-c3ccc(F)cc3)nc21 [ralimetinib]
Summary of the method: as §1

[11] = compound: CC(C)(O)CC(=O)NCCn1ccc2ncnc(Nc3ccc(Oc4cccc(C(F)(F)F)c4)c(Cl)c3)c21
Summary of the method: as §1

[12] = compound: CC(C)C1=C2N=C(C=C(N2N=C1)NCC3=CC=CC=C3)NCCCCCCN
Summary of the method: as §1

[13] = compound: CC(C)C[C@@H](C=O)NC(=O)[C@H](CC(C)C)NC(=O)[C@H](CC(C)C)NC(=O)OCc1ccccc1
Summary of the method: as §1

pinometostat = compound: CC(C)N(C[C@H]1O[C@@H](n2cnc3c(N)ncnc32)[C@H](O)[C@@H]1O)[C@H]1C[C@@H](CCc2nc3cc(C(C)(C)C)ccc3[nH]2)C1 [pinometostat]
Summary of the method: as §1

[14] = compound: CC1=C(C(CC(=O)N1)C2=CC=C(C=C2)C(F)(F)F)C(=O)NC3=C(C=C4C(=C3)C=NN4)F
Summary of the method: as §1

[15] = compound: CC1=C(C2=C(C=C1)C(=O)C3=CC=CC=C3N2CCCN)C
Summary of the method: as §1

Measured: log2 fold change

SSR3 isoform 2 (UniProt Q9UNL2)
Sequence of UniProt Q9UNL2 (Q9UNL2 whole entry, looked up): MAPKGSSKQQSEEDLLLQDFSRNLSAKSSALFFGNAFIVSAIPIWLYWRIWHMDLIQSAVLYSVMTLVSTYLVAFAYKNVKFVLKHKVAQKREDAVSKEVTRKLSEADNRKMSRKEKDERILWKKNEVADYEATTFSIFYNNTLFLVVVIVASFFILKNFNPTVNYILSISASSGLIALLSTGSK
inactive: erlotinib 0.019 | [1] 0.054 | [2] -0.013 | [3] -0.003 | [4] -0.187 | [5] 0.037 | [6] 0.006 | [7] 0.028 | [8] -0.119 | [9] -0.011 | IRAK-1-4 Inhibitor I 0.158 | ibrutinib 0.029 | [10] 0.132 | ralimetinib 0.06 | [11] 0.031 | [12] 0.01 | [13] -0.049 | pinometostat -0.134 | [14] 0.036 | [15] -0.022

THYN1 (UniProt Q9P016)
active: [15] 0.331
inactive: erlotinib -0.061 | [1] 0.007 | [2] -0.041 | [3] 0.125 | [4] 0 | [5] 0.006 | [6] -0.032 | [7] 0.145 | [8] -0.002 | [9] -0.037 | IRAK-1-4 Inhibitor I -0.032 | ibrutinib -0.028 | [10] 0.039 | ralimetinib -0.01 | [11] 0.036 | [12] -0.046 | [13] 0.025 | pinometostat 0.004 | [14] -0.033

TK1 (UniProt P04183)
Sequence of UniProt P04183 (P04183 whole entry, looked up): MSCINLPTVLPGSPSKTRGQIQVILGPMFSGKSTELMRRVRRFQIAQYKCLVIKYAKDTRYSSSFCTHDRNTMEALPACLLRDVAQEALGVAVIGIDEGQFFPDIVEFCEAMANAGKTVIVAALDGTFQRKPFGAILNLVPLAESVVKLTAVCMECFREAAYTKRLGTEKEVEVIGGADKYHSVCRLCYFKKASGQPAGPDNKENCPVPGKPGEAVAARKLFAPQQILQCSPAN
inactive: erlotinib -0.029 | [1] 0.004 | [2] 0.044 | [3] 0.017 | [4] -0.02 | [5] -0.012 | [6] -0.03 | [7] -0.011 | [8] -0.028 | [9] 0.046 | IRAK-1-4 Inhibitor I 0.037 | ibrutinib 0.025 | [10] 0.003 | ralimetinib -0.048 | [11] -0.016 | [12] 0.059 | [13] -0.001 | pinometostat -0.013 | [14] 0.06 | [15] -0.01

SREK1 isoform 2 (UniProt Q8WXA9)
inactive: erlotinib -0.036 | [1] 0.1 | [2] -0.019 | [3] 0.12 | [4] -0.149 | [5] -0.084 | [6] 0.233 | [7] -0.096 | [8] -0.126 | [9] -0.24 | IRAK-1-4 Inhibitor I -0.245 | ibrutinib -0.006 | ralimetinib 0.036 | [11] 0.026 | [12] -0.36 | [13] 0.005 | pinometostat 0.11 | [14] 0.022 | [15] 0.08
active: [10] -0.497

SLC29A3 (UniProt Q9BZD2)
inactive: erlotinib 0.155 | [1] 0.024 | [2] 0.028 | [3] 0.043 | [4] 0.042 | [5] 0.098 | [6] 0.064 | [7] 0 | [8] 0.074 | [9] 0.052 | IRAK-1-4 Inhibitor I 0.01 | ibrutinib 0.064 | [10] 0.04 | ralimetinib -0.025 | [11] 0.088 | [12] -0.283 | [13] 0.011 | pinometostat 0.02 | [14] -0.046 | [15] -0.148

TJP1 (UniProt Q07157)
active: [10] -0.443
inactive: erlotinib 0.095 | [1] 0.072 | [2] 0.022 | [3] -0.015 | [4] 0.013 | [5] -0.135 | [6] 0.003 | [7] -0.029 | [8] -0.03 | [9] -0.035 | IRAK-1-4 Inhibitor I -0.033 | ibrutinib 0.03 | ralimetinib 0.028 | [11] -0.02 | [12] -0.003 | [13] 0.014 | pinometostat 0.037 | [14] 0.007 | [15] 0.034

THADA (UniProt Q6YHU6)
Sequence of UniProt Q6YHU6 (Q6YHU6 whole entry, looked up): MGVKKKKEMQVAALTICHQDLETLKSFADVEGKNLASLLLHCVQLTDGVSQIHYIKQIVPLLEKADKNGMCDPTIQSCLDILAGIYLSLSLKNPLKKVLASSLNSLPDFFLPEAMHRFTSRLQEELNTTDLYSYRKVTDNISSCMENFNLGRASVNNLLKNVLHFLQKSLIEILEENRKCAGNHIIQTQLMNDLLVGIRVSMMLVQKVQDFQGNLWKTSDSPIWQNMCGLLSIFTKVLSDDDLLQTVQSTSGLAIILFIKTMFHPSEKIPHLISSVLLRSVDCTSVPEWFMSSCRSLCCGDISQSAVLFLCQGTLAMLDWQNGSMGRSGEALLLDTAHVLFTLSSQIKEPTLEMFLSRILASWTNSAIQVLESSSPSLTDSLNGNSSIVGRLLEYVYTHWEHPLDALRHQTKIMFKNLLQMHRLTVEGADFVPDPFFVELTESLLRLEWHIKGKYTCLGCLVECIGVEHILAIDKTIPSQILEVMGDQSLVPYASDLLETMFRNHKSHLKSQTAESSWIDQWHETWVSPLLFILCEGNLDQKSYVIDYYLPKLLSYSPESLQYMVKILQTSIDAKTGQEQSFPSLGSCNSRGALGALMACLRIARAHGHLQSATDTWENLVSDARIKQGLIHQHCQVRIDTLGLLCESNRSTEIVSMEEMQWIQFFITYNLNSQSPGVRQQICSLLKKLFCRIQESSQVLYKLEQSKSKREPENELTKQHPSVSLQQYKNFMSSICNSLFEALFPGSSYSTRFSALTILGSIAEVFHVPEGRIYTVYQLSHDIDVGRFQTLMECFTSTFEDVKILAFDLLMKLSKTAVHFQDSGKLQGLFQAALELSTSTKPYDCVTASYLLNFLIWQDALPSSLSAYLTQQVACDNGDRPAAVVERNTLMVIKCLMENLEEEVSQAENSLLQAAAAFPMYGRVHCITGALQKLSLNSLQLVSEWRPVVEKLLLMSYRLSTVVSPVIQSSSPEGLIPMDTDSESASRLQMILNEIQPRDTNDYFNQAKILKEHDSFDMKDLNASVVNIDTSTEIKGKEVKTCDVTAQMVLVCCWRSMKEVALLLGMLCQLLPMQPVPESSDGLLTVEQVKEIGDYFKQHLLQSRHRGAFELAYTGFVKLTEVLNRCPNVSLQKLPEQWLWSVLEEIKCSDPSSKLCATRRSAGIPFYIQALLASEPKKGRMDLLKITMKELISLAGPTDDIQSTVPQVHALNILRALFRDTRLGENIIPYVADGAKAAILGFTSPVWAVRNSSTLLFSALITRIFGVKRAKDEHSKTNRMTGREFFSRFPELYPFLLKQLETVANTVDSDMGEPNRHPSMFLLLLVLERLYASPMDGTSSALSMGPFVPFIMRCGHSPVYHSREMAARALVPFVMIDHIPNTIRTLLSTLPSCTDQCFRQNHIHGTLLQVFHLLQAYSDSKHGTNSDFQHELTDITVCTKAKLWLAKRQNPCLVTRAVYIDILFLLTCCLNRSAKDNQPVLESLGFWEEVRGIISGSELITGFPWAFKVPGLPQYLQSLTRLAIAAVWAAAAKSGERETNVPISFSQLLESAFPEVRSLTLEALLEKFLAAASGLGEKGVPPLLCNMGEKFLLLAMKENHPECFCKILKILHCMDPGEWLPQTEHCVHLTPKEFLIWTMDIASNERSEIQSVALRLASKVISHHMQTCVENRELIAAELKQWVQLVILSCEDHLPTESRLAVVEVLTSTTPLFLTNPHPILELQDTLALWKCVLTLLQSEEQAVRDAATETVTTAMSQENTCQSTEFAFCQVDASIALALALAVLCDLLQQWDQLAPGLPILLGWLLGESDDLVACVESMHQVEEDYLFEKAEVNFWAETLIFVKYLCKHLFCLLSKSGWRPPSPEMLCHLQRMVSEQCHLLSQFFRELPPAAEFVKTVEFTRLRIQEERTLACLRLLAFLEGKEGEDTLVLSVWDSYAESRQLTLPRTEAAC
inactive: erlotinib 0.039 | [1] 0.068 | [2] 0.03 | [3] 0.035 | [4] 0.071 | [5] 0.007 | [6] 0.029 | [7] -0.002 | [8] -0.011 | [9] -0.006 | IRAK-1-4 Inhibitor I 0.007 | ibrutinib -0.026 | [10] -0.062 | ralimetinib 0.053 | [11] -0.166 | [12] -0.225 | [13] -0.071 | pinometostat 0.016 | [14] -0.05 | [15] -0.047

TAF9 (UniProt Q16594)
Sequence of UniProt Q16594 (Q16594 whole entry, looked up): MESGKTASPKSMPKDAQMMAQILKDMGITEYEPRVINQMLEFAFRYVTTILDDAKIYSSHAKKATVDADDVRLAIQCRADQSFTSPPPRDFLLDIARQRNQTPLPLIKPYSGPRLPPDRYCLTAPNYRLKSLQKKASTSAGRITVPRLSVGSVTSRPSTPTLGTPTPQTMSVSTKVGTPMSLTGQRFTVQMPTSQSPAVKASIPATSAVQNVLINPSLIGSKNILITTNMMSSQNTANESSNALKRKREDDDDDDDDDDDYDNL
inactive: erlotinib -0.007 | [1] -0.003 | [2] -0.036 | [3] 0.014 | [4] -0.027 | [5] 0.019 | [6] -0.04 | [7] -0.032 | [8] -0.024 | [9] 0.02 | IRAK-1-4 Inhibitor I -0.029 | ibrutinib 0.027 | [10] 0.049 | ralimetinib 0.025 | [11] 0.069 | [12] 0.024 | [13] 0.112 | pinometostat -0.072 | [14] 0 | [15] -0.005

SNW1 (UniProt Q13573)
Sequence of UniProt Q13573 (Q13573 whole entry, looked up): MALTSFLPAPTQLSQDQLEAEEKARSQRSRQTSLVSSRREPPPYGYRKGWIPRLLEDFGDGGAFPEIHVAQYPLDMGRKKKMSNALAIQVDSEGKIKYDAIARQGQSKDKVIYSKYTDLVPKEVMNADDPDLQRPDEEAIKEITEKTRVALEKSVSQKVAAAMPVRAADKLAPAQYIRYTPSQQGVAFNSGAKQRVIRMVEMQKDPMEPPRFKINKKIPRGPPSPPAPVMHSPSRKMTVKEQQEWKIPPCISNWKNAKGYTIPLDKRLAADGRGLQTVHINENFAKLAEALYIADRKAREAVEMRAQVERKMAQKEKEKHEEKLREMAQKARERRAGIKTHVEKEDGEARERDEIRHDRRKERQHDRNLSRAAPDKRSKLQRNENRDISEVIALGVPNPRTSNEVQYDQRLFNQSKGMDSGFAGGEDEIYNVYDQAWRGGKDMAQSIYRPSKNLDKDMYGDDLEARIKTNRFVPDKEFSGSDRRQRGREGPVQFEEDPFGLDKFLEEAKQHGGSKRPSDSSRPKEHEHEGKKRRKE
active: [15] 0.23
inactive: erlotinib -0.047 | [1] -0.028 | [2] -0.029 | [3] 0.036 | [4] -0.015 | [5] 0.045 | [6] -0.051 | [7] -0.001 | [8] 0.001 | [9] 0.002 | IRAK-1-4 Inhibitor I 0.004 | ibrutinib 0.024 | [10] 0.197 | ralimetinib 0.021 | [11] 0.024 | [12] 0.149 | [13] 0.075 | pinometostat -0.008 | [14] -0.015

STAT5B (UniProt P51692)
inactive: erlotinib 0.027 | [1] -0.148 | [2] 0.035 | [3] 0.071 | [4] 0.028 | [5] -0.013 | [6] -0.007 | [7] -0.061 | [8] -0.077 | [9] -0.013 | IRAK-1-4 Inhibitor I -0.153 | ibrutinib -0.146 | [10] 0.018 | ralimetinib 0.121 | [11] -0.401 | [12] -0.119 | [13] 0.044 | pinometostat -0.095 | [14] -0.109 | [15] -0.022

SMARCAD1 isoform 2 (UniProt Q9H4L7)
inactive: erlotinib 0.089 | [1] 0.052 | [2] 0.071 | [3] 0.007 | [4] 0.05 | [5] -0.026 | [6] 0.025 | [7] 0.022 | [8] -0.02 | [9] -0.052 | IRAK-1-4 Inhibitor I -0.031 | ibrutinib -0.016 | [10] 0.014 | ralimetinib -0.009 | [11] -0.201 | [12] -0.2 | [13] 0.029 | pinometostat -0.003 | [14] -0.007 | [15] 0.144

TIMM21 (UniProt Q9BVV7)
inactive: erlotinib 0.026 | [1] 0.068 | [2] 0.004 | [3] -0.008 | [4] 0.035 | [5] -0.001 | [6] -0.001 | [7] 0.081 | [8] -0.002 | [9] 0.021 | IRAK-1-4 Inhibitor I -0.009 | ibrutinib -0.02 | [10] -0.026 | ralimetinib -0.01 | [11] 0.011 | [12] -0.169 | [13] 0.099 | pinometostat -0.02 | [14] -0.013 | [15] 0.063

SMC5 (UniProt Q8IY18)
Sequence of UniProt Q8IY18 (Q8IY18 whole entry, looked up): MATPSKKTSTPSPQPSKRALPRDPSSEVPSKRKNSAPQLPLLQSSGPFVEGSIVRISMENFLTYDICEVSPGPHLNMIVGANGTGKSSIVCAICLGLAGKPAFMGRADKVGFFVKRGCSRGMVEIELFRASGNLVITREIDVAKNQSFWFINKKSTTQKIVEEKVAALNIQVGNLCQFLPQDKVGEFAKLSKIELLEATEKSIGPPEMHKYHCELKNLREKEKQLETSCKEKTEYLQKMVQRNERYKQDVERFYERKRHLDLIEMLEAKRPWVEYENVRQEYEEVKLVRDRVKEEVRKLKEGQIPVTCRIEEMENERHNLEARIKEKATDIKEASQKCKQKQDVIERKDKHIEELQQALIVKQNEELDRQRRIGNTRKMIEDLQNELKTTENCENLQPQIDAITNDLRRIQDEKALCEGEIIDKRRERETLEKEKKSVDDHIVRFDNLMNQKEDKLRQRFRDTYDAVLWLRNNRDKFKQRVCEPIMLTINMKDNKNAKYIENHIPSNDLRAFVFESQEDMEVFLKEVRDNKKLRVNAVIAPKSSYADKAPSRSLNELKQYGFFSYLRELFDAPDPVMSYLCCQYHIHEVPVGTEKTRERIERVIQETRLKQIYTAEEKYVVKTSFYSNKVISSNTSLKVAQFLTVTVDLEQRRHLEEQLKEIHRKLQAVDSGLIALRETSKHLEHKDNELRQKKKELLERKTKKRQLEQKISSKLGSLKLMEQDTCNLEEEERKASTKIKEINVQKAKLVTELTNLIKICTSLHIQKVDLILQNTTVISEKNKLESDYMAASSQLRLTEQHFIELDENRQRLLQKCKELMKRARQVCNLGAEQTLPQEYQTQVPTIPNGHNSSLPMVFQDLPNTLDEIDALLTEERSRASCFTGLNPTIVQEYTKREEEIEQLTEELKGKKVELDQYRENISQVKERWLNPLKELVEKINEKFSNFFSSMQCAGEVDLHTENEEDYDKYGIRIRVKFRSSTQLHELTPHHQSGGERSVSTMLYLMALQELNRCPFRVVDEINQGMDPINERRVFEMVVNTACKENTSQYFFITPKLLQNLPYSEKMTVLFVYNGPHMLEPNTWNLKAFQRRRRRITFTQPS
inactive: erlotinib -0.041 | [1] 0.091 | [2] -0.091 | [3] 0.04 | [4] 0.014 | [5] 0.005 | [6] -0.017 | [7] -0.141 | [8] 0.042 | [9] 0.116 | IRAK-1-4 Inhibitor I 0.041 | ibrutinib 0.062 | [10] -0.045 | ralimetinib 0.046 | [11] 0.029 | [12] 0.161 | [13] 0.036 | pinometostat 0.008 | [14] -0.031
active: [15] -0.332

TBC1D23 (UniProt Q9NUY8)
Sequence of UniProt Q9NUY8 (Q9NUY8 whole entry, looked up): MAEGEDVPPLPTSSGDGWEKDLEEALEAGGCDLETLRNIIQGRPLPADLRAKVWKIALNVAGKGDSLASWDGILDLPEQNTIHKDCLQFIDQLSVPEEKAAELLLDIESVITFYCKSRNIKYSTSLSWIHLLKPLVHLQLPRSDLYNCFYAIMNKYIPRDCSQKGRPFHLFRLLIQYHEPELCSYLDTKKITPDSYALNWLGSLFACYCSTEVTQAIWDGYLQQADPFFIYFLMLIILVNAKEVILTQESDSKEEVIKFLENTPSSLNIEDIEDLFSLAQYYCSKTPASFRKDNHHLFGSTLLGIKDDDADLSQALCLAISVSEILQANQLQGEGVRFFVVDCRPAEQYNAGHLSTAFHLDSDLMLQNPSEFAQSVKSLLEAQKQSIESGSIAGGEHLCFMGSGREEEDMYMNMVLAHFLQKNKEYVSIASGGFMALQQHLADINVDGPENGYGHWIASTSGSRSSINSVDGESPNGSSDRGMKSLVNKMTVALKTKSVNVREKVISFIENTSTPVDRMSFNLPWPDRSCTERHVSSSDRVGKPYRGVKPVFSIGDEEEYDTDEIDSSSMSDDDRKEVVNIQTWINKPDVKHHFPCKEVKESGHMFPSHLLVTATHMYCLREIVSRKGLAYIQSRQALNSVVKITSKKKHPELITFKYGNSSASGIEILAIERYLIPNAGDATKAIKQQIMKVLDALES
inactive: erlotinib 0.043 | [1] 0.012 | [2] 0.047 | [3] 0.067 | [4] 0.071 | [5] 0.021 | [6] -0.032 | [7] -0.054 | [8] -0.036 | [9] -0.025 | IRAK-1-4 Inhibitor I 0.062 | ibrutinib -0.02 | [10] -0.067 | ralimetinib 0.002 | [11] -0.098 | [13] 0.071 | pinometostat -0.046 | [14] 0.055 | [15] 0.01
active: [12] -0.45

SNX6 (UniProt Q9UNH7)
inactive: erlotinib 0.093 | [1] 0.056 | [2] 0.035 | [3] 0.017 | [4] 0.042 | [5] -0.057 | [6] -0.053 | [7] -0.159 | [8] 0.053 | [9] -0.018 | IRAK-1-4 Inhibitor I 0.012 | ibrutinib 0.035 | [10] -0.233 | ralimetinib -0.035 | [11] -0.249 | [12] -0.234 | [13] 0.013 | pinometostat 0.048 | [14] 0.026 | [15] -0.013

TFRC (UniProt P02786)
inactive: erlotinib 0.002 | [1] 0.017 | [2] 0.022 | [3] 0.006 | [4] 0.037 | [5] 0.027 | [6] 0.023 | [7] -0.011 | [8] 0.006 | [9] 0.055 | IRAK-1-4 Inhibitor I 0.058 | ibrutinib 0.026 | [10] -0.023 | ralimetinib -0.005 | [11] 0.001 | [12] -0.032 | [13] -0.005 | pinometostat -0.02 | [14] 0.001 | [15] -0.03
